High-throughput results from PubChem BioAssay.
MCF10A rereplic: A quantitative high throughput screen for small molecules that induce DNA re-replication in MCF 10a normal breast cells | Potency, µM (doses to about 46.1 µM), without a hit: top-dose activity, positive = re-replication, most hits filed as activators | AID 624296, 2012 | actives 2.9% (n = 350,000) | MCF 10A DNA re-replication, Hoechst nuclear intensity, 48 h; note: % of control where 0% means no effect; nearly all actives have a fitted effect of over 50% in size
RORgamma inh: qHTS for inhibitors of ROR gamma transcriptional activity; actives 5.4% (n = 310,000); Nuclear receptor ROR-gamma (Mus musculus), P51450; AID 2551, 2010; Potency, µM (doses to about 53.6 µM), for inactives: at the highest dose activity change, negative = inhibition, usual class: inhibitors; Drosophila S2 Gal4-RORgamma UAS-luciferase reporter, 20 h; note: % is set by controls: 0 for no effect and ±100 for the full control effect; nearly all actives have a fitted effect of over 60% in size
Target sequence (P51450 whole entry, looked up, the tested form may be a part): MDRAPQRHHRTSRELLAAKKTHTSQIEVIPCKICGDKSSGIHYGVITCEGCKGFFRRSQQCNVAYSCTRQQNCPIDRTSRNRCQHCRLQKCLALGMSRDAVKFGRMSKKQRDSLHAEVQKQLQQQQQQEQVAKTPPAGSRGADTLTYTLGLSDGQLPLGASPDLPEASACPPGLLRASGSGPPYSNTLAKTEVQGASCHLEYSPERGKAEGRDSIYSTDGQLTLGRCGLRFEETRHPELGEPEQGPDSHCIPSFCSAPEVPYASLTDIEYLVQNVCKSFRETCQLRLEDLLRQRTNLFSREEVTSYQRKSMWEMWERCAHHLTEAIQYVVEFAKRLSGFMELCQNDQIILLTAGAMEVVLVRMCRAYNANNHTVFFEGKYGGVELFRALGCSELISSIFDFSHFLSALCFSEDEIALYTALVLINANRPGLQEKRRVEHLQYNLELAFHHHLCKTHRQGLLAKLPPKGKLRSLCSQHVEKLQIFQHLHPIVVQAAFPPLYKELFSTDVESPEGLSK
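Drosophila S2 cells stably expressing Gal4-DBD/mouse RORγ fusion under metallothionein promoter plus UAS-luciferase; compound 1 h, then 700 uM CuSO4 induction for 20 h at ambient temperature; inhibition read as reduced luminescence.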
SW480 rereplic: A quantitative high throughput screen for small molecules that induce DNA re-replication in SW480 colon adenocarcinoma cells | SW480 DNA re-replication, Hoechst DNA content imaging, 48 h | Potency, µM (doses to about 46.1 µM), for inactives: at the highest dose re-replication activation, usual class: activators | actives 1.8% (n = 340,000) | AID 624297, 2012; note: % of control where 0% means no effect; nearly all actives have a fitted effect of over 55% in size
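Treated cells incubate 48 hr (37 C, 5% CO2), are stained 40 min with Hoechst, and nuclear fluorescence is enumerated; a rise in nuclei with high DNA signal marks re-replication.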
Gal4-VP16 FLuc: VP16 counterscreen qHTS for inhibitors of ROR gamma transcriptional activity | Drosophila S2 Gal4-VP16 UAS-luciferase, luminescence, 20 h | Potency, µM (doses to about 53.6 µM), without a hit: at the highest dose activity, negative = inhibition, hits mostly inhibitors | actives 3.5% (n = 310,000) | AID 2546, 2010;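 note: Gal4-VP16 expression switched on by copper sulfate through the metallothionein promoter; % is set by controls: 0 for no effect and ±100 for the full control effect; nearly all actives have a fitted effect of over 50% in size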
ELG1 repair inh: qHTS screen for small molecules that inhibit ELG1-dependent DNA repair in human embryonic kidney (HEK293T) cells expressing luciferase-tagged ELG1 | Potency, µM (highest dose often 46.1 µM), for the others: at the highest dose activity change, negative = inhibition, actives largely listed as inhibitors | AID 504467, 2011 | actives 2.3% (n = 330,000) | HEK293T ELG1-luciferase reporter, luminescence, 16 h; DNA damage induced by 5-fluorouridine; note: % is set by controls: 0 for no effect and ±100 for the full control effect; nearly all actives have a fitted effect of over 55% in size
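Quantitative HTS, concentration-response format. 2,000 cells/well co-treated with 5-fluorouridine and compound, 16 hr in 5% CO2 at 37 °C; ONE-Glo luminescence read after 30 min.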
Numbers without * were called inactive; ? = inconclusive; . = no result shown; ! = a repeat was not active. Most compounds without a hit are left out; they make up all but 10% or so of the library. Calls come from the whole dose curve; as a rule, active = well fitted curve in the direction sought with a large enough effect; inconclusive = small, poorly fitted or top-dose-only effect, or another doubt; inactive = no such curve, though single readings can be large; an effect the other way counts as inactive or inconclusive. Potency is the fitted concentration of half-maximal effect.

SMILES	MCF10A rereplic	RORgamma inh	SW480 rereplic	Gal4-VP16 FLuc	ELG1 repair inh
CN(C(=O)Cc1ccc(Cl)c(Cl)c1)[C@H](CN1CCCC1)c1cccc(N=C=S)c1	.	32µM*	.	?	.
CN(C)C(=Nc1ccccc1)P(=S)(N(C)C)N(C)C	2%	10µM*	1%	-6%	4%
CCC1/C=C/C=CCC(C)C(O)[C@@](C)(O)C(=O)C(C)C(O)C(C)C(=O)C(C)C(O)C(C)C=CC(=O)O[C@H]2C(C)C(CC1)O[C@]1(CCC(C)C(CC(C)O)O1)C2C (some centres not stated)	.	0.0006µM*	.	50µM*	.
O=C1OC(=O)C2C3CCC(O3)C12 (configuration not stated)	.	2%	.	-1%	?
CN1CCCC2(CCN(C(=O)Oc3ccccc3)CC2)C1	.	3%	.	-4%	.
Clc1ccc2c(c1)C(OC1CN3CCC1CC3)c1ccccc1CS2 (configuration not stated)	?	-42%	?	?	?
Cc1sc2c(c1C)C(c1cccs1)=NCC(=O)N2CC(=O)NCc1cccs1	?	28%	-2%	-23%	-15%
O=C(/C=C/c1ccc2c(c1)OCO2)c1c(O)n(CCC2=CCCCC2)c(=O)[nH]c1=O	1.8µM*	-5%	0%	-22%	-29%
COC(=O)c1ccc(NC(=O)CSc2nc3ccc(N4C(=O)C5C6C=CC(C6)C5C4=O)cc3s2)cc1 (configuration not stated)	?	5%	0%	-14%	13µM*
COc1ccc2c(c[n+](C)c3c4cc5c(cc4ccc23)OCO5)c1OC	.	7.1µM*	.	8.9µM*!	.
C[C@H](N)Cc1c[nH]c2ccc(OCc3cccs3)cc12	.	0%	.	3%	.
CC1=CC2OC3CC4OC(=O)C=CC=CC(=O)OCCC(C)C(O)C(=O)OCC2(CC1)C4(C)C31CO1 (configuration not stated)	12%	.	?	.	.
CC(=O)O[C@H]1[C@H]2[C@@H](OC(=O)Cc3ccccc3)[C@@H](C)C[C@]2(OC(C)=O)C(=O)/C(C)=C/[C@@H]2[C@H](CC[C@@]13CO3)C2(C)C	.	?	.	0%	.
CCCNC(=O)c1c(N)n(Cc2ccco2)c2nc3ccccc3nc12	2.1µM*	2%	?	-6%	23µM*
CC(O)C1C=CC=CC(=O)OC2CC3OC4C5OC5(C)C(O)CC4(COC(=O)C(O)C(C)CCO1)C2(C)C31CO1 (configuration not stated)	?	.	1.8µM*	.	.
CCOP(=S)(OCC)Oc1ccc([N+](=O)[O-])cc1	.	-3%	.	3%	.
Nc1c2c(nc3sc4c(c13)CCCC4)CCCCC2	?	21%	-5%	7%	?
CN1CC=C(/C=C/c2ccc(-c3ccccc3)cc2)CC1	16µM*	?	6%	?	?
Cc1nc2cc(C(F)(F)F)ccc2n1C1CCN(Cc2nnnn2Cc2cccs2)CC1	3%	-18%	-3%	-13%	-12%
O=C(Nc1ccc(Cl)c(C(F)(F)F)c1)NC1CC2CCCC(C1)N2Cc1ccccc1 (configuration not stated)	?	?	?	?	-29%
COCCCNC(=O)c1c(N)n(Cc2ccco2)c2nc3ccccc3nc12	12µM*	?	9.2µM*	-16%	?
Cc1cccc(N2CCN(C(=O)C34CC5CC(CC(C5)C3)C4)CC2)c1C	?	12%	3%	-1%	12%
CCCCCCCCCCCCCC(=O)OC1C(C)[C@@]2(O)C(C=C(CO)C[C@]3(O)C(=O)C(C)=C[C@H]23)[C@@H]2C(C)(C)[C@]12OC(C)=O (some centres not stated)	.	-15%	.	-6%	.
C=C1C(=O)[C@@]23C[C@H]4[C@@H]5[C@@]6(C)CCC[C@@]57[C@@H]2[C@@H](O)[C@@H]1C[C@H]3[C@H]7N4C6	15µM*	.	?	.	.
CCC(=NCc1ccco1)c1c(O)n(C2CCCCC2)c(=O)[nH]c1=O	23%	?	2%	-10%	?
SMILES	MCF10A rereplic	RORgamma inh	SW480 rereplic	Gal4-VP16 FLuc	ELG1 repair inh
CN1CCN(c2ccc([N+](=O)[O-])c3no[n+]([O-])c23)CC1	2.3µM*	1.3µM*	?	5.6µM*	3.3µM*
COc1ccc(Oc2cc(NC(=O)c3nn(C)cc3[N+](=O)[O-])cc([N+](=O)[O-])c2)cc1	2.1µM*	8%	?	-1%	?
N#Cc1cn(C2OC(CO)C(O)C2O)c2ncnc(N)c12 (configuration not stated)	19%	.	12%	.	.
CC(=O)O[C@H]1C(=O)[C@@]2(C)C([C@H](OC(=O)c3ccccc3)[C@]3(O)C[C@H](OC(=O)[C@H](O)[C@@H](NC(=O)Cc4ccccc4)c4ccccc4)C(C)=C1C3(C)C)[C@]1(OC(C)=O)CO[C@@H]1C[C@@H]2O (some centres not stated)	?	?	4.6µM*	13µM*	?
Cc1ccc(OCC(=O)N2CCN(C3CCC(c4ccccc4)CC3)CC2)cc1 (configuration not stated)	13µM*	10%	-2%	2%	-2%
COc1ccc(OC(=O)N2C/C(=C/c3ccccc3)C(=O)/C(=C\c3ccccc3)C2)cc1	7.3µM*	.	3.7µM*	.	.
COc1cc(/C=N/n2cnnc2)ccc1OC(=O)N(C)C	1%	?	-3%	3%	8%
COC1(C)CC(c2ccccc2)c2c(c3ccccc3oc2=O)O1 (configuration not stated)	.	26%	.	-3%	.
CCCCOCCOP(=O)(OCCOCCCC)OCCOCCCC	.	0%	.	7%	.
O=C1NC(=O)C(=Cc2ccc(N3CCOCC3)cc2)C(=O)N1	-1%	-6%	-9%	-3%	5%
